Results from PubChem BioAssay.
For part of these data: Entries with a potency or affinity are not part of this list. Activity calls are given as the source filed them.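 The calls were made as follows, unless noted: active = calcium signal cut by more than 3 SD below the full-agonist control yet still positive, in both repeats and the earlier primary screen; inactive = the rest.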

Key:
[1] = tested on: TRPC4 beta (transient receptor potential cation channel C4), mouse; test: TRPC4 cation channel opening, retest – cell-based, Fluo4 calcium, HEK293 TRPC4beta/mu-opioid, duplicates, 10 µM, confirmation (AID 2426;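 active = fluorescence ratio normalized to control raised more than 50% in primary screen plus both repeat runs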); conditions: Fluo4 calcium fluorescence, at 10 µM; active compounds read high
[2] = tested on: transient receptor potential cation channel C4 beta (TRPC4), mouse; test: TRPC4 cation channel opening, second retest – cell-based, second round, Fluo4, HEK293 TRPC4beta/mu-opioid, 1 µM, confirmation (AID 2461;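 active = primary screen active and over 50% activation in each of two duplicate runs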); conditions: Fluo4 calcium fluorescence, at 1 µM; active compounds read high
[3] = tested on: TRPC4 (transient receptor potential cation channel C4 beta), mouse; test: potentiation of DAMGO EC20 TRPC4 response – cell-based, second round, Fluo-4, HEK293 TRPC4beta/mu-opioid, 1 µM, confirmation (AID 2554;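 active = primary screen hit whose fluorescence ratio, in both repeats, exceeds the weak agonist control mean by 3 SD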); conditions: DAMGO EC20, Fluo-4 calcium flux, at 1 µM; active compounds read high
[4] = tested on: TRPC4 beta (transient receptor potential cation channel C4), mouse; test: potentiation of DAMGO EC20 TRPC4 response – cell-based, Fluo-4, HEK293 TRPC4beta/mu-opioid, confirmation (AID 2555;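 active = primary screen hit whose calcium fluorescence ratio, in both repeats, exceeds the weak agonist control mean by 3 SD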); conditions: DAMGO EC20, Fluo-4 calcium flux, at 10 µM; active compounds read high
[5] = molecular target: Short transient receptor potential channel 4 (Mus musculus) (UniProt Q9QUQ5); test: blockers of DAMGO-evoked TRPC4 calcium flux – cell-based, Fluo4, HEK293 TRPC4beta/mu-opioid, confirmation (AID 2636); conditions: at 10 µM; active compounds read high
[6] = molecular target: Short transient receptor potential channel 4 (Mus musculus) (UniProt Q9QUQ5); test: blockers of DAMGO-evoked TRPC4 calcium flux – cell-based, second round, Fluo4, HEK293 TRPC4beta/mu-opioid, 1 µM, confirmation (AID 2637;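 active = calcium signal ratio cut to more than 3 SD under the fully stimulated control mean yet still positive, in both repeats and the primary screen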;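 as to inhibition: percent of integrated ratio relative to wells lacking test compound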); conditions: at 1 µM; active compounds read high
[7] = molecular target: Short transient receptor potential channel 4 (Mus musculus) (UniProt Q9QUQ5); test: calcium entry via TRPC4 opening agents – cell-based, HEK293 TRPC4/mu-opioid, Fluo-4 calcium, dose response (AID 434937;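 active = primary screen activator hit with a dose response curve and TRPC4 channel activation at any tested dose; inactive = no activation, no dose response, or not a primary hit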)
[8] = molecular target: Short transient receptor potential channel 4 (Mus musculus) (UniProt Q9QUQ5); test: potentiation of DAMGO-evoked TRPC4 calcium signal – cell-based, HEK293 TRPC4/mu-opioid, Fluo-4 calcium, EC20 DAMGO, dose response (AID 434941;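 active = earlier screen potentiator hit that boosts the TRPC4 ion channel at some dose, with a dose response; inactive = no potentiation, no dose response, or not a prior hit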;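 also: calcium entry triggered by an EC20 dose of DAMGO at the co-expressed mu-opioid receptor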)
[9] = molecular target: Short transient receptor potential channel 6 (Mus musculus) (UniProt Q61143); test: TRPC6 blockade by TRPC4 inhibitor hits – cell-based, HEK293, membrane potential dye, duplicate, selectivity assay for TRPC4 inhibitor project, confirmation (AID 434948;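 active = active in primary screen and both duplicates, each dropping signal beyond three positive-control SD with fluorescence still positive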); conditions: HEK293 TRPC6, membrane potential dye fluorescence, at 10 µM, stimulated with maximal-effect acetylcholine; active compounds read high
[10] = molecular target: Short transient receptor potential channel 6 (Mus musculus) (UniProt Q61143); test: TRPC6 opening by TRPC4 activator hits – cell-based, HEK293, membrane potential dye, duplicate, selectivity assay for TRPC4 activator project, confirmation (AID 434950;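 active = membrane potential signal rise above negative control mean plus 3 SD in both duplicates, also active in the earlier TRPC4 screen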); conditions: HEK293 TRPC6, membrane potential fluorescence, at 10 µM; activation: active compounds read high; outcome: activation
[11] = molecular target: Short transient receptor potential channel 6 (Mus musculus) (UniProt Q61143); test: positive modulators of mouse TRPC6 channel – HEK293 cells, membrane potential dye, duplicate, selectivity assay for TRPC4 potentiator project, confirmation (AID 434952;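 active = compound raising the membrane signal above positive-control mean plus 3 SD in both repeats, and a primary screen hit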); conditions: HEK293 TRPC6, membrane potential dye fluorescence, at 10 µM, maximal acetylcholine added after compound; active compounds read high
[12] = molecular target: Short transient receptor potential channel 4 (Mus musculus) (UniProt Q9QUQ5); test: calcium flux activators in TRPC4/5HT1a cells, counter-screen for TRPC4 activator project, cell-based, second counter screen, HEK293 TRPC4/5HT1a, Fluo-4 (AID 434977;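 active = calcium signal rise above buffer-control mean plus 5 SD in both duplicates, and also a hit in the primary screen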); conditions: Fluo-4 calcium flux, at 10 µM; active compounds read high
[13] = serotonin-gated TRPC4 signal block – cell-based, second counter screen, HEK293 TRPC4/5HT1a, Fluo-4, counter-screen for TRPC4 inhibitor project, confirmation (AID 434978;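 active = primary screen active whose calcium signal fell more than 3 SD beyond the full-serotonin control mean in both duplicate plates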;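 as to outcome: serotonin given first at submaximal then at maximal dose after compound preincubation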); conditions: Fluo-4 calcium flux, at 10 µM, serotonin added to trigger calcium flux; active compounds read high
[14] = tested on: TRPC4 (mouse), co-expressed with 5HT1a in HEK293; test: enhancement of serotonin-evoked TRPC4 response – cell-based, second counter screen, HEK293 TRPC4/5HT1a, Fluo-4, counter-screen for TRPC4 potentiator project, confirmation (AID 434979;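 active = signal rise over 3 SD above mean of control wells given weak agonist, in both repeats and first screen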); conditions: Fluo-4 calcium flux, at 10 µM, serotonin added at its EC20 dose; active compounds read high
[15] = nonspecific calcium rise without TRPC4 – cell-based, HEK293 mu-opioid receptor line, counter-screen for TRPC4 activator project, confirmation (AID 449723;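 active = hit in primary screen, with calcium signal over 5 SD above buffer well mean in both duplicates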;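 also: counter screen cells carry the mu-opioid receptor alone and lack TRPC4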); conditions: HEK293 mu-opioid cells, Fluo-4 calcium fluorescence, at 10 µM; active compounds read high
[16] = nonspecific potentiation of DAMGO calcium response – cell-based, HEK293 mu-opioid receptor line, counter-screen for TRPC4 allosteric potentiator project, confirmation (AID 449724;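 active = calcium signal rise more than 3 SD above the low-dose agonist control mean, in both duplicate plates and the primary screen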); conditions: HEK293 mu-opioid receptor cells, Fluo-4 calcium flux, at 10 µM, compound added before EC20 DAMGO stimulus; active compounds read high

Measured: inhibition

Sequence of Short transient receptor potential channel 6 (Mus musculus) (Q61143 whole entry, looked up): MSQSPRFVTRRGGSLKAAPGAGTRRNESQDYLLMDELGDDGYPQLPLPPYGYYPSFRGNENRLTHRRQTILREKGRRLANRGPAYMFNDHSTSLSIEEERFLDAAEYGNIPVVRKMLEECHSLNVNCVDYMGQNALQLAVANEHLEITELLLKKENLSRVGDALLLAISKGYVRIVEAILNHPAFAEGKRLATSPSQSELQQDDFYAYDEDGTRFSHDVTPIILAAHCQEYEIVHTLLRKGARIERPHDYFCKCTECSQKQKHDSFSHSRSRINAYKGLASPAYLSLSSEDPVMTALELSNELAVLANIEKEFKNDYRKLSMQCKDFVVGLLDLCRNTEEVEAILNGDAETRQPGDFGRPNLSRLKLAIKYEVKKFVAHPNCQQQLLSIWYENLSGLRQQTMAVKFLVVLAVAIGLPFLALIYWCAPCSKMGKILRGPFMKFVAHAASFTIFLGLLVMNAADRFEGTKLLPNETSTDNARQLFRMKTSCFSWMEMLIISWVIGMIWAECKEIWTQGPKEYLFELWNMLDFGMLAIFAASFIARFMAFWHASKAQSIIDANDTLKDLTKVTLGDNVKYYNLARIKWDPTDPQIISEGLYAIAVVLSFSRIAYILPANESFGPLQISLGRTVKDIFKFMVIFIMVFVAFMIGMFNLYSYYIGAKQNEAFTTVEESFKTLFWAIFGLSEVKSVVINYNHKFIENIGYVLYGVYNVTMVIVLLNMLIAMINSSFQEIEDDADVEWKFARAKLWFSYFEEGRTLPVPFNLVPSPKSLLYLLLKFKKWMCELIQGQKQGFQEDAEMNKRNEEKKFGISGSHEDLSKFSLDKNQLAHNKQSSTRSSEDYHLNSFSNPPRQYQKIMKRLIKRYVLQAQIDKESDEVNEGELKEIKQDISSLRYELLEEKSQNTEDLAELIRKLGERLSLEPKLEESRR
Sequence of Short transient receptor potential channel 4 (Mus musculus) (Q9QUQ5 whole entry, looked up): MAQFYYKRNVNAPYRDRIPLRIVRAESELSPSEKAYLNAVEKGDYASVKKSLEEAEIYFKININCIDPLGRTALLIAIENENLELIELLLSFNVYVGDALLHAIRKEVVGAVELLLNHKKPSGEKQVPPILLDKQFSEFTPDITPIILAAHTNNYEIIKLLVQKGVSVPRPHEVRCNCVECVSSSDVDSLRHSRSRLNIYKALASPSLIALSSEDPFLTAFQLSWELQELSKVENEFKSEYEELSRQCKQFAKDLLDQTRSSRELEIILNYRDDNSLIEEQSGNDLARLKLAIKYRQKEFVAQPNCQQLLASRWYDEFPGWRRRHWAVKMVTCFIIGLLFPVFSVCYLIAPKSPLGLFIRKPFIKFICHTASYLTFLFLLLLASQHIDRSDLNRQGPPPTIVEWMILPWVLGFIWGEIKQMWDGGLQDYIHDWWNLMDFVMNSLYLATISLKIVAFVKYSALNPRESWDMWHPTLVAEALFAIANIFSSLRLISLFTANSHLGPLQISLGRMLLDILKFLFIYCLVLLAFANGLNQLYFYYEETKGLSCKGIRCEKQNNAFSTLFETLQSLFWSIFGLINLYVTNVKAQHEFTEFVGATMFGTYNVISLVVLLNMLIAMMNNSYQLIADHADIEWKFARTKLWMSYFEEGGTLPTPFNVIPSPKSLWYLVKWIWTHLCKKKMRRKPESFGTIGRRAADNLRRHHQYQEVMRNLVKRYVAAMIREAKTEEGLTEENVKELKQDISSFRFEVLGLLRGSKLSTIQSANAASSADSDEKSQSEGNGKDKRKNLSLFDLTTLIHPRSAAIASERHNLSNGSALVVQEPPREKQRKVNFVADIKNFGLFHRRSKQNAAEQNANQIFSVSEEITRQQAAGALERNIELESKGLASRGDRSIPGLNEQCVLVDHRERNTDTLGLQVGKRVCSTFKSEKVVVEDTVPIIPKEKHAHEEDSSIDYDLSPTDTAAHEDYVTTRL

CC(C)n1c(NCc2c[nH]c3ccccc23)nc2ccccc21
active: [5] 50% | [9] 33.5% | [13] 26.4%
inactive: all other assays above

Cc1cccc2cc(CN(Cc3nnnn3Cc3ccccc3)C3CCCC3)c(=O)[nH]c12
active: [5] 91% | [6] 63%
inactive: all other assays above

CCOC(=O)C1(Cc2cccc(OC)c2)CCN(Cc2cccc(O)c2)CC1
active: [5] 84% | [6] 43%
inactive: all other assays above

CCOc1ccccc1-n1c(SCC(=O)Nc2nccs2)nnc1-c1ccoc1C
active: [5] 52% | [6] 44%
inactive: all other assays above

Clc1ccc(CN2C3=NCCN3c3ccccc32)cc1
active: [5] 99% | [6] 75% | [13] 14.4%
inactive: all other assays above

N#Cc1c(NC(=O)C2CC(Cl)=CCC2C(=O)O)sc2c1CCCCC2 (stereo not given)
active: [5] 51% | [13] 18.6%
inactive: all other assays above

CCCn1c(NCc2ccc(C)o2)nc2ccccc21
active: [5] 70% | [13] 30%
inactive: all other assays above

Cc1cc2[nH]c3ccccc3c2c(C)n1
active: [5] 87% | [9] 41.5% | [13] 20.3%
inactive: all other assays above

NC1=NC2=C(CCCC2)C2(CCCCC2)S1
active: [5] 91% | [9] 44.5% | [13] 14%
inactive: all other assays above

CC(C)NC(=S)N1CCN(C/C=C/c2ccccc2)CC1
active: [5] 71%
inactive: all other assays above

Clc1ccc(C[n+]2cc(-c3ccccc3)n3c2CCC3)cc1Cl
active: [5] 93% | [6] 60% | [13] 25.4%
inactive: all other assays above

Fc1ccc(CN2CCC(Cc3ccccc3)CC2)cc1F
active: [5] 89% | [13] 25.9%
inactive: all other assays above

Cc1ccc(S(=O)(=O)Nc2cccc(C(=O)NCC(c3ccco3)N3CCCCC3)c2)cc1F (stereo not given)
active: [5] 100% | [6] 39%
inactive: all other assays above

Brc1cc2c(cc1COc1ccc(-c3nn[nH]n3)cc1)OCO2
active: [5] 89% | [13] 35.1%
inactive: all other assays above

c1csc(-c2nc(NCC3CCCO3)c3ccccc3n2)c1 (stereo not given)
active: [5] 79% | [13] 28%
inactive: all other assays above
